Test results as given in PubChem BioAssay (Tox21).
Records with an inconclusive call do not appear. Active and inactive are the calls of the source. Unless noted, the call rests on the fitted dose curve.

Assays:
[1] = Nuclear factor erythroid 2-related factor 2/antioxidant responsive element (Nrf2/ARE) small molecule agonists: qHTS cell viability counter screen in human keratinocytes (AID 1919968; active means well fitted curve in the direction sought with a large enough effect in the repeat runs; an effect the other way counts as inactive or inconclusive; further: nearly all actives have a fitted effect of over 55% in size; further: potency means the concentration at half of the fitted maximal effect)
In short: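 Measured as CellTiter-Fluor fluorescence, this readout tracks cytotoxicity in the same wells as the ARE-luciferase screen. HaCaT reporter cells (1,500/well) received compounds after a 5 h pre-incubation and were exposed for 23 h.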

[2] = molecular target: Gonadotropin-releasing hormone receptor (Homo sapiens) (UniProt P30968); experiment: Human gonadotropin-releasing hormone receptor (GnRHR) small molecule agonists, calcium flux assay in GnRHR-HEK293 cells (AID 1920063); further: nearly all actives have a fitted effect of over 35% in size
Chain of Gonadotropin-releasing hormone receptor (Homo sapiens) (P30968 whole entry, looked up): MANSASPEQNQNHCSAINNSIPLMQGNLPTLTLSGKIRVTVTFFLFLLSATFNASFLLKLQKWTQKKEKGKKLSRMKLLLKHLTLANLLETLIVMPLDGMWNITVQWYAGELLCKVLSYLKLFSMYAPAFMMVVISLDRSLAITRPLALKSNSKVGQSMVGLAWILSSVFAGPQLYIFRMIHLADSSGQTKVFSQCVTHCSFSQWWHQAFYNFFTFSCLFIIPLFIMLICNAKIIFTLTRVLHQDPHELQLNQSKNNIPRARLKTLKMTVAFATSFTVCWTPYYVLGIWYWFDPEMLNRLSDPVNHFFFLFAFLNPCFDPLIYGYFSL
In short: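 Fluorescence kinetics (480 nm excitation, 540 nm emission; 3 min, 1 s steps) report calcium mobilisation in human GnRHR-HEK293 cells in agonist mode. Dye incubation: 1 h, 37 C.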

[3] = molecular target: KiSS-1 receptor (Homo sapiens) (UniProt Q969F8); experiment: Human kisspeptin (KISS1R) small molecule agonists, calcium flux assay in KISS1R-HEK293 cells (AID 1920064; active means well fitted curve in the direction sought with a large enough effect in the repeat runs; an effect the other way counts as inactive or inconclusive)
Chain of KiSS-1 receptor (Homo sapiens) (Q969F8 whole entry, looked up): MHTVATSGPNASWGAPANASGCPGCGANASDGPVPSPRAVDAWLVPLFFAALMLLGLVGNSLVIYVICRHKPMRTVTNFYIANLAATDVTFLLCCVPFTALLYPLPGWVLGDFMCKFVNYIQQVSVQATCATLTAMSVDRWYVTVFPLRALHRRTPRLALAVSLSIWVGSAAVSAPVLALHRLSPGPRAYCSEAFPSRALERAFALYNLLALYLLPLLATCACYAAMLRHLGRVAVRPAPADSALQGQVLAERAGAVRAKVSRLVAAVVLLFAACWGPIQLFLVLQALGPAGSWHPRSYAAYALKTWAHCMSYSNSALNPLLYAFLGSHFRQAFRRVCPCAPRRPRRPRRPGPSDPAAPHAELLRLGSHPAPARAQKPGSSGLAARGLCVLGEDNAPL
In short: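 Measures KISS1R agonism through calcium-sensitive dye fluorescence in stably transfected HEK293 cells, read for 3 min after pin-tool compound delivery; 15-point titrations in triplicate.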

[4] = G protein-coupled receptor (GPCR) small molecule agonists, calcium flux assay: HEK293 wild type cell line counter screen (AID 1920065)
In short: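 Readout: fluorescence at 480 nm excitation/540 nm emission, sampled at 1 s intervals for 3 min. Cells had been cultured 18 h, then dye-loaded 1 h at 37 C before compound or ATP addition.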

[5] = p53 small molecule agonists, cell-based qHTS assay with human liver microsomes (AID 1963577);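 further: p53 response element beta-lactamase reporter cells with liver microsomes plus NADPH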
In short: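 With metabolic activation: human liver microsomes (0.5 mg/mL final) plus NADPH (0.5 mg/mL final) added alongside compounds to p53RE-bla cells; 16 h 37 C exposure; beta-lactamase read by LiveBLAzer fluorescence.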

[6] = p53 small molecule agonists, cell-based qHTS assay with rat liver microsomes (AID 1963578)
In short: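 Metabolic activation by rat liver microsomes and NADPH, each 0.5 mg/mL final, added right after compounds to p53RE-bla reporter cells (4,000/well, plated 5 h earlier). 16 h at 37 C, then LiveBLAzer substrate for 2 h at room temperature in the dark; fluorescence read-out.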

[7] = p53 small molecule agonists, cell-based qHTS assay with rat liver microsomes: qHTS cell viability counter screen (AID 1963580); further: nearly all actives have a fitted effect of over 45% in size
In short: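 p53RE-bla HCT-116 cells were exposed 16 h at 37 C to compounds with rat liver microsomes (0.5 mg/mL) and NADPH (0.5 mg/mL). Viability was measured in the same wells as ATP content by CellTiter-Glo luminescence.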

[8] = p53 small molecule agonists, cell-based qHTS assay (AID 1963582; active means well fitted activation curve with a large enough effect in the signal ratio in the repeat runs, not every such curve was filed as active; the % refers to the signal ratio)
In short: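 Compounds are pin-transferred in DMSO onto p53RE-bla cells and incubated 16 h at 37 C. The B/G FRET beta-lactamase substrate is then applied for 2 h at RT and fluorescence recorded.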

[9] = molecular target: 5-hydroxytryptamine receptor 2A (Homo sapiens) (UniProt P28223); experiment: 5-hydroxytryptamine receptor 2A (HTR2A) small molecule antagonists, cell-based qHTS assay (AID 1963586); further: nearly all actives have a fitted effect of over 45% in size
Chain of 5-hydroxytryptamine receptor 2A (Homo sapiens) (P28223 whole entry, looked up): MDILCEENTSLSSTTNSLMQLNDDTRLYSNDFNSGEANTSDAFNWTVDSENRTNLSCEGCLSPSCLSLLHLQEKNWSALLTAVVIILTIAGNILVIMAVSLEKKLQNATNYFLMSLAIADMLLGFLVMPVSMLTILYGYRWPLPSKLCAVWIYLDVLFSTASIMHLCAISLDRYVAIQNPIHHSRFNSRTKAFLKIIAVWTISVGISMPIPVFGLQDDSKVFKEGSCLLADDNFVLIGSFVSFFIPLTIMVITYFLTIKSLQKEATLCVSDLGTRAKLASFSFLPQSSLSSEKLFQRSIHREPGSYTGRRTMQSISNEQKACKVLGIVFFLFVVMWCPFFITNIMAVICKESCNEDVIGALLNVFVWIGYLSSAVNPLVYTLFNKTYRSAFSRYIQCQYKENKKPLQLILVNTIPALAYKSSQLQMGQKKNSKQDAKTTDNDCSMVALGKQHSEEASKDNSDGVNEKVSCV
In short: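 Antagonist-mode intracellular calcium assay: DOI (4 nM) added after 5 min compound pre-incubation at room temperature to dye-loaded HTR2A-CHO cells. Fluorescence followed for 3 min, sampled every second.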

[10] = molecular target: 5-hydroxytryptamine receptor 2A (Homo sapiens) (UniProt P28223); experiment: 5-hydroxytryptamine receptor 2A (HTR2A) small molecule agonists, cell-based qHTS assay (AID 1963587); further: nearly all actives have a fitted effect of over 30% in size
In short: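 CHO cells stably expressing human HTR2A, plated 18 h, loaded with calcium dye 1 h at 37 C. Agonist mode: compounds added and intracellular calcium fluorescence recorded kinetically for 2 min at 1 sec intervals.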

[11] = molecular target: Muscarinic acetylcholine receptor M1 (Homo sapiens) (UniProt P11229); experiment: Cholinergic receptor muscarinic 1 (CHRM1) small molecule antagonists, cell-based qHTS assay (AID 1963588); further: nearly all actives have a fitted effect of over 40% in size
Chain of Muscarinic acetylcholine receptor M1 (Homo sapiens) (P11229 whole entry, looked up): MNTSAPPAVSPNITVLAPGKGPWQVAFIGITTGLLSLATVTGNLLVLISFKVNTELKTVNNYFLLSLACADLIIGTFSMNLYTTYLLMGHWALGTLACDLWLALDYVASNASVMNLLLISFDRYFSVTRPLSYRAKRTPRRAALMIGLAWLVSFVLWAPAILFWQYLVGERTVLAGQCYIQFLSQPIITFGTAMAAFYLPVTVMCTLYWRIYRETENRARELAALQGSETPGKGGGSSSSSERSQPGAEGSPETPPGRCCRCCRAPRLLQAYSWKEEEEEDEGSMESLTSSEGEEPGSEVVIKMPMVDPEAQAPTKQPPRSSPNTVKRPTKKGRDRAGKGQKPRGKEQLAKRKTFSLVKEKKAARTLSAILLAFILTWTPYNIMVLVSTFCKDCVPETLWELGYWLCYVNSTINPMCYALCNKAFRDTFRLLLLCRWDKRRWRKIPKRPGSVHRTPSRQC
In short: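 CHRM1-CHO calcium-flux assay, antagonist mode. Cells were seeded 18 h, dye-loaded 1 h at 37 C and given compound for 5 min at RT, then acetylcholine was added at 50nM. FDSS fluorescence was read 3 min; 15 concentrations, three runs.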

[12] = molecular target: Muscarinic acetylcholine receptor M1 (Homo sapiens) (UniProt P11229); experiment: Cholinergic receptor muscarinic 1 (CHRM1) small molecule agonists, cell-based qHTS assay (AID 1963589); further: nearly all actives have a fitted effect of over 35% in size
In short: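 Each compound was tested at 15 concentrations across three independent runs on dye-loaded CHO cells stably expressing human CHRM1, reading intracellular calcium fluorescence kinetically at 1 sec intervals.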

[13] = cAMP Responsive Elements (CRE) small molecule agonists, cell-based qHTS assay (AID 1963590)
In short: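 Cell line: CRE-bla HEK 293T; medium DMEM/10% dialyzed FBS/0.1 mM NEAA/1 mM pyruvate/25 mM HEPES; 3 h compound exposure; beta-lactamase FRET readout after 2 h substrate loading at RT.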

[14] = cAMP Responsive Elements (CRE) small molecule antagonists, cell-based qHTS assay (AID 1963591; active means well fitted inhibition curve with a large enough effect in the signal ratio in the repeat runs, not every such curve was filed as active; the % refers to the signal ratio)
In short: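 Inhibition of NKH477-driven (0.25 uM final) CRE-beta-lactamase signal in HEK293T cells, 3 h compound exposure at 37 °C, detected by FRET substrate fluorescence.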

[15] = molecular target: Beta-2 adrenergic receptor (Homo sapiens) (UniProt P07550); experiment: Adrenergic beta2 receptor (ADRB2) small molecule antagonists, cell-based qHTS assay (AID 1963592); further: series mostly up to about 92 µM; nearly all actives have a fitted effect of over 50% in size
Chain of Beta-2 adrenergic receptor (Homo sapiens) (P07550 whole entry, looked up): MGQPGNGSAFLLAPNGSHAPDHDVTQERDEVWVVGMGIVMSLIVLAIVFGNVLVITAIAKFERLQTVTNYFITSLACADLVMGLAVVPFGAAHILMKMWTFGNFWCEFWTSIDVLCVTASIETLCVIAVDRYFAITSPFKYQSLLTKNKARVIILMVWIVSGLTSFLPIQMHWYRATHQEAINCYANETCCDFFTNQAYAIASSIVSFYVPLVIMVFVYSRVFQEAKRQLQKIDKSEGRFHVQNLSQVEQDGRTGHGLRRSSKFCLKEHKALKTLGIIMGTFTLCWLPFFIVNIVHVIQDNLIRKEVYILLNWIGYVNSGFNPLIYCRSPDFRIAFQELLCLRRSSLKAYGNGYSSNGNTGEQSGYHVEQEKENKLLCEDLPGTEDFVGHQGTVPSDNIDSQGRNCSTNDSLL
In short: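 Cells (CHO, stable ADRB2 overexpression) incubated 18-20hr at 37C; compounds added from DMSO; agonist mix (1nM isoproterenol, 100uM IBMX, 25uM Ro-20-1724) added; 0.5hr RT; d2-cAMP and anti-cAMP-cryptate added; 1hr RT; 665/615 nm read.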

[16] = molecular target: Beta-2 adrenergic receptor (Homo sapiens) (UniProt P07550); experiment: Adrenergic beta2 receptor (ADRB2) small molecule agonists, cell-based qHTS assay (AID 1963593);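 further: CHO cells stably overexpressing human ADRB2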
In short: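 CHO cells stably over-expressing ADRB2 were plated overnight at 37C, then dosed with compounds plus a stimulation mix containing 100uM IBMX and 25uM Ro-20-1724 for 0.5hr at room temperature. cAMP was measured by HTRF competition, 1hr.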

[17] = molecular target: D(2) dopamine receptor (Homo sapiens) (UniProt P14416); experiment: Dopamine D2 receptor (DRD2) small molecule agonists, cell-based qHTS assay (AID 1963594); further: nearly all actives have a fitted effect of over 35% in size
Chain of D(2) dopamine receptor (Homo sapiens) (P14416 whole entry, looked up): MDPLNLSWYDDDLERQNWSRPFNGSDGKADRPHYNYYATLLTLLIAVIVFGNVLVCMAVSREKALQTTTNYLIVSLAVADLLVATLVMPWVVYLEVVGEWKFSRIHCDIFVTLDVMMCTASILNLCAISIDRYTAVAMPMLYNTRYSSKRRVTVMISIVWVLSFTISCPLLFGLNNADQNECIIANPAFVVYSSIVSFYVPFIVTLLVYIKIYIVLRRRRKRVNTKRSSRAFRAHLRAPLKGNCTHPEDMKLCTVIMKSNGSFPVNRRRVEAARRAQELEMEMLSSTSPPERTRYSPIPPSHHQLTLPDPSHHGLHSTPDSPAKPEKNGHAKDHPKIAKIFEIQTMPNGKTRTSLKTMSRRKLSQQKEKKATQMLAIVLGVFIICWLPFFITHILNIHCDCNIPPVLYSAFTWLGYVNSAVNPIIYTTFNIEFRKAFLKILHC
In short: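 HEK293 cells stably expressing human DRD2, pre-treated with PDE inhibitor Ro20-1724 (0.1 mM final) and compound 10 min at room temperature, then stimulated with NKH477 (200nM […]) for 30 min. cAMP read by HTRF (665/620 nm).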

[18] = molecular target: D(2) dopamine receptor (Homo sapiens) (UniProt P14416); experiment: Dopamine D2 receptor (DRD2) small molecule antagonists, cell-based qHTS assay (AID 1963595; active means well fitted inhibition curve with a large enough effect in the signal ratio in the repeat runs, with a control signal flat; the % refers to the signal ratio)
In short: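 Stable D2 receptor HEK293 line, 24 h after seeding. Compound preincubated 10 min, then quinpirole (12 nM) with forskolin analogue NKH477 (200 nM), 30 min, room temperature. Detection by time-resolved FRET of cAMP.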

[19] = p53 small molecule agonists, cell-based qHTS assay: qHTS cell viability counter screen (AID 1963581); further: nearly all actives have a fitted effect of over 45% in size
In short: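 In the same plates used for the p53 bla reporter, HCT-116 cells given compounds for 16 h at 37 C received CellTiter-Glo; luminescence was recorded 30 min later at room temperature.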

[20] = p53 small molecule agonists, cell-based qHTS assay with human liver microsomes: qHTS cell viability counter screen (AID 1963579); further: nearly all actives have a fitted effect of over 45% in size
In short: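 Metabolic activation used human liver microsomes and NADPH, both 0.5 mg/mL final, over 16 hours at 37 C on p53RE-bla cells (4,000/well). Cytotoxicity measured by CellTiter-Glo luminescence, 30 min at room temperature.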

Measured: Potency

CC(=O)CC(=O)Nc1ccc(S(=O)(=O)O)cc1
inactive: [1] | [2] | [3] | [4] | [5] | [6] | [7] | [8] | [9] | [10] | [11] | [12] | [13] | [14] | [15] | [16] | [17] | [18]

CCc1oc2ccccc2c1C(=O)c1cc(I)c(O)c(I)c1
inactive: [2] | [3] | [4] | [5] | [6] | [7] | [19] | [10] | [11] | [12] | [13] | [14] | [15] | [16] | [17] | [18]
active: [1] 5.96 µM

CS(C)=O
inactive: [1] | [2] | [3] | [4] | [5] | [20] | [7] | [19] | [8] | [13] | [14] | [15] | [16] | [17] | [18]

CCCCCC[C@@H](O)C/C=C\CCCCCCCC(=O)OC
inactive: [1] | [2] | [3] | [4] | [5] | [6] | [7] | [19] | [9] | [10] | [12] | [13] | [14] | [15] | [17] | [18]

CCOC(=O)/C=C(C)/C=C/C=C(C)/C=C/c1c(C)cc(OC)c(C)c1C
inactive: [1] | [2] | [3] | [4] | [5] | [7] | [9] | [10] | [11] | [12] | [14] | [15] | [16] | [17] | [18]

CN1CCCN=C1/C=C/c1cccs1
inactive: [1] | [2] | [3] | [4] | [5] | [20] | [7] | [19] | [8] | [9] | [10] | [11] | [12] | [13] | [14] | [15] | [16] | [17] | [18]

C=C(C)C1CCC(C)(O)CC1 (stereo not given)
inactive: [1] | [2] | [3] | [4] | [6] | [20] | [7] | [19] | [8] | [9] | [10] | [11] | [12] | [13] | [14] | [15] | [16] | [17]

O=C(NCC(O)CO)c1c(I)c(C(=O)NCC(O)CO)c(I)c(N(CCO)C(=O)CO)c1I (stereo not given)
inactive: [1] | [2] | [3] | [4] | [5] | [20] | [7] | [19] | [8] | [9] | [11] | [12] | [13] | [15] | [16] | [18]

Cc1ccccn1
inactive: [1] | [2] | [3] | [4] | [6] | [20] | [7] | [19] | [8] | [9] | [10] | [12] | [13] | [14] | [15] | [16] | [17] | [18]

CCC(=O)Oc1ccc(/C(CC)=C(\CC)c2ccc(OC(=O)CC)cc2)cc1
inactive: [1] | [2] | [3] | [4] | [5] | [6] | [19] | [9] | [11] | [12] | [13] | [14] | [15] | [17] | [18]

C=C[Si]1(C)O[Si](C)(C=C)O[Si](C)(C=C)O[Si](C)(C=C)O1 (stereo not given)
inactive: [1] | [2] | [3] | [4] | [5] | [6] | [7] | [8] | [9] | [10] | [11] | [12] | [13] | [14] | [15] | [17] | [18]

Cc1ccc([N+](=O)[O-])c(N)c1
inactive: [1] | [2] | [3] | [4] | [5] | [7] | [19] | [8] | [9] | [10] | [11] | [12] | [13] | [15] | [16] | [17] | [18]

CCCCCCCC/C=C\CCCCCCCC(=O)OCCOC(=O)CCCCCCC/C=C\CCCCCCCC
inactive: [1] | [2] | [3] | [4] | [6] | [20] | [7] | [19] | [8] | [9] | [10] | [11] | [12] | [13] | [15] | [17] | [18]

C=CC(=O)OCCC#N
inactive: [1] | [2] | [3] | [4] | [6] | [20] | [7] | [19] | [8] | [9] | [10] | [11] | [12] | [13] | [14] | [15] | [16] | [17] | [18]

O=C1CCCC(=O)O1
inactive: [1] | [2] | [3] | [4] | [6] | [20] | [7] | [19] | [8] | [9] | [10] | [11] | [12] | [13] | [15] | [17] | [18]

CCCCCCCC/C=C/CCCOC(C)=O
inactive: [1] | [2] | [3] | [4] | [5] | [6] | [7] | [8] | [9] | [10] | [11] | [12] | [13] | [15] | [17] | [18]
